# Measured values as given in PubChem BioAssay AID624310 (Broad Institute, 2012).
# The source made the active and inactive calls.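 The calls were made as follows: active = compound lowering absorbance whose fitted half-maximal concentration is at most twice its top valid dose; inconclusive = flat fit with 30 to 70% inhibition, or poor fit; inactive = the rest, including wrong-direction or flat responses.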
# Target: Protein disulfide-isomerase (Homo sapiens) (UniProt P07237)
# Test: PDI inhibitors, insulin aggregation turbidity, confirmation, biochemical, absorbance, dry powder samples (AID 624310)
# Chain of Protein disulfide-isomerase (Homo sapiens) (P07237 whole entry, looked up): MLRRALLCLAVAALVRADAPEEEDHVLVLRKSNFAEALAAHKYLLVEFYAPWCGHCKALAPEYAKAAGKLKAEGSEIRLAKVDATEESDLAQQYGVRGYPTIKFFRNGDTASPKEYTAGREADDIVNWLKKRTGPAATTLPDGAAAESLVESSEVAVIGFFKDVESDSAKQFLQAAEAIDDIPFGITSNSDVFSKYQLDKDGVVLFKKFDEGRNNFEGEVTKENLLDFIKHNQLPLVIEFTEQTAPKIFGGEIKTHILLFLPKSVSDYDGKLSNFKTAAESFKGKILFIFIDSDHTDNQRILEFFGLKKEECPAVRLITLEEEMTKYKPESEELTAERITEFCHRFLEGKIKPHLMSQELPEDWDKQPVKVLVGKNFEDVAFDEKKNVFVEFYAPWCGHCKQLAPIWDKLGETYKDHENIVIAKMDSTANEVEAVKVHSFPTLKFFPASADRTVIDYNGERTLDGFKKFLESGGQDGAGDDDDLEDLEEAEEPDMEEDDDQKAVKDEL
smiles,measurement,value
C[C@H]1CN([C@@H](C)CO)C(=O)c2cccc(NS(C)(=O)=O)c2O[C@H]1CN(C)Cc1ccc(Oc2ccccc2)cc1,outcome,inactive
